Consider 14 compounds from PMC5540273 (PLoS ONE, 2017).

Test systems include TTK; TXK; TYRO3; ULK1; ULK2; ULK3; VRK2; WEE1; WEE2; WNK1; WNK2; WNK3; WNK4.
What all share (settings): concentration: 1 μM, replicates: in singlicate; n = 1
Assay [1] has as its system TYK2(JH1domain-catalytic).
Assay [2] relates to TYK2(JH2domain-pseudokinase).
The next assay deals with T1, VEGFR2.
T1 construct: gene KDR

The next assay concerns T2, VPS34.
T2 construct: gene PIK3C3

A further assay concerns T3, YANK1.
T3 construct: gene STK32A

A further assay has as its system T4, YANK2.
T4 construct: gene STK32B

Another assay has as its system T5, YANK3.
T5 construct: gene STK32C
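Further: KINOMEscan kinase panel screen.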

Regarding `Cc1csc(-c2nc(Nc3ccncc3)c3ccccc3n2)n1` [GW869640], the “%Inh” value in the assay on TTK is 35%; in the assay with TXK, 0%; in assay [1] it was 100%; in assay [2], 83%; in the assay with TYRO3 it was 0%; with ULK1 it was 33%. The “%Inh” value was found to be 23% with ULK2; 50% with ULK3; 36% with VEGFR2; 33% in the assay on VPS34; 20% in the assay on VRK2; 1% in the assay on WEE1. In addition, the “%Inh” value stood at 12% with WEE2; 37% in the assay on WNK1; 0% in the assay with WNK2; 33% in the assay on WNK3; 13% with WNK4; 2% in the assay on YANK1. The “%Inh” value is 3% with YANK2 and 43% in the assay with YANK3.

In the case of `CCn1c(-c2ccccn2)nc2cnccc21` [SB-736398], the “%Inh” value was found to be 0% with TTK; 10% with TXK; 21% in [1]; 45% in [2]; 0% in the assay with TYRO3; 8% in the assay on ULK1. Moreover, the “%Inh” value was determined as 0% in the assay on ULK2; 0% with ULK3; 0% with VEGFR2; 4% in the assay with VPS34; 26% in the assay on VRK2; 0% in the assay with WEE1. Further, the “%Inh” value is reported as 0% in the assay on WEE2; 0% in the assay on WNK1; 3% in the assay on WNK2; 37% in the assay with WNK3; 36% in the assay on WNK4; 0% with YANK1. Further, the “%Inh” value in the assay with YANK2 was determined as 0%; with YANK3, 32%.

On to `Cc1cc(NCC(c2ccccc2)c2ccccc2)nc(NCc2ccc(C(F)(F)F)cc2)n1` [GW497681], for which the “%Inh” value in the assay on TTK worked out at 0%; in the assay on TXK it was 0%; in assay [1] it was 9%; in [2], 23%; with TYRO3 it was 0%; in the assay on ULK1 it was 0%. Besides, the “%Inh” value in the assay on ULK2 was found to be 0%; in the assay with ULK3 it was 0%; in the assay with VEGFR2 it was 0%; with VPS34, 0%; with VRK2, 0%; in the assay on WEE1, 11%. In addition, the “%Inh” value is on record as 0% in the assay with WEE2; 0% with WNK1; 0% in the assay on WNK2; 27% in the assay on WNK3; 37% in the assay with WNK4; 0% with YANK1. Moreover, the “%Inh” value with YANK2 and in the assay on YANK3 was 0% in each case.

For `CC(=O)Nc1nc2cnc(Nc3cc(NC(=O)c4cccc(CCC#N)c4)ccc3C)nc2s1`, the “%Inh” value in the assay with TTK amounted to 16%; in the assay on TXK, 0%; in assay [1], 21%; in [2], 27%; in the assay on TYRO3, 1%; in the assay on ULK1, 0%. Also, the “%Inh” value was found to be 20% with ULK2; 0% in the assay on ULK3; 29% in the assay on VEGFR2; 12% in the assay on VPS34; 0% in the assay with VRK2; 0% in the assay on WEE1. Further, the “%Inh” value with WEE2 amounted to 0%; in the assay with WNK1 it was 0%; in the assay on WNK2 it was 22%; with WNK3 it was 0%; in the assay with WNK4, 11%; in the assay with YANK1, 15%. Moreover, the “%Inh” value with YANK2 was 9%; with YANK3, 34%.

Consider `Cc1cccc(-c2nc(Nc3cccc(C(N)=O)c3)c3ccccc3n2)n1` [GW876019], for which the “%Inh” value in the assay on TTK came to 0%; with TXK, 0%; in assay [1] it was 19%; in assay [2], 25%; in the assay with TYRO3, 9%; with ULK1, 0%. Besides, the “%Inh” value in the assay with ULK2 worked out at 0%; in the assay on ULK3, 0%; in the assay with VEGFR2 it was 0%; with VPS34 it was 4%; in the assay on VRK2, 0%; with WEE1, 5%. The “%Inh” value with WEE2 is 9%; in the assay with WNK1, 0%; in the assay with WNK2, 0%; in the assay on WNK3 it was 0%; in the assay on WNK4 it was 0%; with YANK1 it was 0%. For the same compound, the “%Inh” value with YANK2 and with YANK3 was 0% in each case.

As for `COc1ccccc1CNC(=O)c1cc(C(=O)c2ccccc2C)c[nH]1` [GSK364507], the “%Inh” value in the assay with TTK came to 0%; with TXK, 27%; in assay [1], 5%; in assay [2], 21%; with TYRO3 it was 15%; in the assay with ULK1 it was 4%. Moreover, the “%Inh” value came out at 0% in the assay with ULK2; 9% in the assay with ULK3; 0% with VEGFR2; 1% with VPS34; 0% in the assay with VRK2; 9% with WEE1. The “%Inh” value with WEE2 is listed as 12%; in the assay with WNK1, 10%; with WNK2 it was 12%; in the assay on WNK3 it was 25%; in the assay on WNK4, 32%; in the assay with YANK1, 10%. Besides, the “%Inh” value is on record as 0% with YANK2 and 23% with YANK3.

For the compound `CCCc1ccc(S(=O)(=O)NC2CCN(c3ccnc(Nc4ccc(F)cc4)n3)C2)cc1` (stereo not shown) [GSK1379715], the “%Inh” value in the assay on TTK is 0%; in the assay with TXK it was 73%; in [1], 26%; in assay [2] it was 30%; with TYRO3, 0%; in the assay with ULK1, 16%. Also, the “%Inh” value amounted to 0% in the assay with ULK2; 4% in the assay on ULK3; 0% in the assay with VEGFR2; 0% with VPS34; 7% in the assay with VRK2; 6% in the assay with WEE1. Besides, the “%Inh” value in the assay on WEE2 is listed as 0%; with WNK1, 17%; in the assay on WNK2, 0%; with WNK3, 20%; in the assay with WNK4, 4%; in the assay on YANK1, 18%. Also, the “%Inh” value in the assay on YANK2 was 0%; in the assay on YANK3 it was 100%.

Take `O=C(Nc1n[nH]c2nc(-c3nccs3)c(Br)cc12)C1CCCC1` [SB-742609]: the “%Inh” value in the assay with TTK was found to be 13%; in the assay on TXK, 27%; in assay [1], 18%; in [2] it was 31%; with TYRO3, 0%; in the assay on ULK1, 5%. The “%Inh” value with ULK2 was determined as 0%; with ULK3, 18%; with VEGFR2, 0%; in the assay with VPS34, 0%; in the assay with VRK2, 34%; in the assay with WEE1, 0%. Moreover, the “%Inh” value is on record as 1% in the assay on WEE2; 10% with WNK1; 0% with WNK2; 19% with WNK3; 0% in the assay with WNK4; 4% in the assay with YANK1. Also, the “%Inh” value in the assay on YANK2 stood at 0%; in the assay on YANK3, 28%.

As to `Cl.Oc1ccc(-c2nc(-c3ccccc3)[nH]c2-c2ccncc2)cc1` [SB-428218], the “%Inh” value in the assay with TTK was 0%; in the assay with TXK it was 8%; in assay [1] it was 100%; in [2], 67%; in the assay on TYRO3, 0%; in the assay on ULK1 it was 8%. For the same compound, the “%Inh” value with ULK2 is on record as 0%; with ULK3, 6%; with VEGFR2, 0%; with VPS34, 0%; with VRK2, 64%; with WEE1, 64%. Also, the “%Inh” value was 8% with WEE2; 0% with WNK1; 0% in the assay on WNK2; 0% with WNK3; 60% in the assay on WNK4; 8% in the assay with YANK1. The “%Inh” value is 0% in the assay with YANK2 and 21% in the assay with YANK3.

For `Cl.NC(=O)c1cccc(Nc2nccc(Nc3ccc(Oc4cccc(Cl)c4)c(Cl)c3)n2)c1` [GW659008], the “%Inh” value was determined as 29% in the assay on TTK; 0% with TXK; 39% in [1]; 18% in assay [2]; 10% in the assay with TYRO3; 6% with ULK1. Moreover, the “%Inh” value in the assay with ULK2 was 0%; with ULK3, 0%; in the assay on VEGFR2 it was 0%; in the assay with VPS34, 9%; in the assay with VRK2, 0%; with WEE1 it was 0%. Further, the “%Inh” value in the assay on WEE2 is on record as 12%; in the assay with WNK1, 0%; in the assay with WNK2 it was 0%; with WNK3 it was 15%; in the assay with WNK4, 0%; with YANK1, 3%. Further, the “%Inh” value in the assay on YANK2 is on record as 2%; with YANK3 it was 28%.

For `COc1cc(Nc2nccc(N3CCC(NC(=O)Nc4cc(C)ccc4C)C3)n2)cc(OC)c1OC` (stereo not shown) [GSK1379762], the “%Inh” value was 16% with TTK; 13% in the assay on TXK; 39% in [1]; 3% in [2]; 0% in the assay with TYRO3; 19% in the assay on ULK1. Also, the “%Inh” value was found to be 4% with ULK2; 92.4% in the assay with ULK3; 0% in the assay on VEGFR2; 0% in the assay with VPS34; 0% in the assay on VRK2; 32% with WEE1. Moreover, the “%Inh” value was determined as 9% in the assay with WEE2; 1% in the assay with WNK1; 0% in the assay with WNK2; 8% in the assay with WNK3; 25% with WNK4; 8% in the assay on YANK1. The “%Inh” value in the assay with YANK2 is recorded as 0%; with YANK3, 10%.

For the compound `COc1cccc(NC(=O)NC2CCN(c3ccnc(Nc4ccc(F)cc4)n3)C2)c1` (stereo not shown) [GSK1379721], the “%Inh” value was 9% in the assay with TTK; 41% with TXK; 26% in assay [1]; 52% in assay [2]; 0% with TYRO3; 13% in the assay with ULK1. Besides, the “%Inh” value in the assay on ULK2 came out at 0%; in the assay on ULK3, 9%; in the assay with VEGFR2 it was 10%; with VPS34 it was 7%; with VRK2 it was 0%; in the assay with WEE1 it was 6%. In addition, the “%Inh” value in the assay on WEE2 was determined as 0%; with WNK1, 5%; with WNK2 it was 8%; in the assay on WNK3, 33%; in the assay with WNK4, 2%; in the assay on YANK1, 0%. Moreover, the “%Inh” value in the assay on YANK2 and with YANK3 was 0% throughout.

As for `Cc1cccc(-c2cc(Nc3ccncc3)c3ccccc3n2)n1` [GSK223675], the “%Inh” value in the assay with TTK is reported as 0%; in the assay with TXK, 87%; in assay [1], 0%; in assay [2], 22%; in the assay with TYRO3 it was 0%; with ULK1, 13%. Further, the “%Inh” value with ULK2 is listed as 0%; in the assay with ULK3, 6%; in the assay with VEGFR2, 15%; in the assay on VPS34, 0%; with VRK2 it was 0%; in the assay on WEE1, 20%. Moreover, the “%Inh” value was found to be 0% with WEE2; 4% in the assay with WNK1; 0% in the assay on WNK2; 1% in the assay with WNK3; 0% in the assay with WNK4; 2% in the assay on YANK1. For the same compound, the “%Inh” value with YANK2 and with YANK3 was 0% in each case.

As to `O=c1cc(N2CCOCC2)nc2n(Cc3cccc(Cl)c3Cl)ccn12` [GSK2286295], the “%Inh” value with TTK is on record as 0%; in the assay with TXK, 19%; in [1], 4%; in [2], 0%; in the assay with TYRO3 it was 0%; with ULK1 it was 12%. In addition, the “%Inh” value worked out at 0% with ULK2; 0% in the assay with ULK3; 0% in the assay with VEGFR2; 97% with VPS34; 0% with VRK2; 3% with WEE1. Further, the “%Inh” value is given as 0% in the assay on WEE2; 0% in the assay on WNK1; 0% with WNK2; 0% in the assay with WNK3; 0% in the assay with WNK4; 16% in the assay with YANK1. For the same compound, the “%Inh” value came out at 2% in the assay on YANK2 and 0% with YANK3.
